Results filed as inconclusive are left out. A call without a number means that no potency is given here. Values without a mark were called inactive. Activity calls are given as the source filed them. The call rests on the fitted dose curve; in most records, active means well fitted curve in the direction sought with a large enough effect; inconclusive means small, poorly fitted or top-dose-only effect, or another doubt; inactive means no such curve, though single readings can be large; an effect the other way counts as inactive or inconclusive.
Columns and labels:
[1] = molecular target: Cellular tumor antigen p53 (Homo sapiens) (UniProt P04637); assay: Primary qHTS for small molecule compounds that upregulate eGFP-tagged delta133p53alpha (in N-terminal) cells. (AID 2060322); details: NCI-H358 eGFP-delta133p53alpha fluorescence, 24 h; activation: stronger effect = higher value;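 further: cells pre-induced with doxycycline then dosed without doxycycline; series mostly up to about 56 µM; nearly all actives have a fitted effect of over 75% in size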
Cellular tumor antigen p53 (Homo sapiens), sequence (P04637 whole entry, looked up): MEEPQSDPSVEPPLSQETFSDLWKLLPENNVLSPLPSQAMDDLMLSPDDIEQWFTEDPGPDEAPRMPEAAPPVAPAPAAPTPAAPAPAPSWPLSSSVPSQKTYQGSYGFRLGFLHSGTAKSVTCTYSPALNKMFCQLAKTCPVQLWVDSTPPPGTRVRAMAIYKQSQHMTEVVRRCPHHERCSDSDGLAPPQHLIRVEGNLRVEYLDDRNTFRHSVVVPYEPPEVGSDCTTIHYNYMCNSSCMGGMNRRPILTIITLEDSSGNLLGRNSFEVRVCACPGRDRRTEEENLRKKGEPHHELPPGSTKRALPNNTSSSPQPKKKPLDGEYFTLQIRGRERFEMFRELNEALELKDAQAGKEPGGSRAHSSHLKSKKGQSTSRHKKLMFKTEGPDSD
How it was run: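 NCI-H358 cells pre-induced 24 h with 10 ng/ml doxycycline for eGFP-delta133p53alpha, plated dox-free and exposed 24 h at 37C to titrated compounds. Fixed, Hoechst-stained; gated GFP peak intensity by laser scanning cytometry, normalized to DMSO (0%) and 57.5 uM 5-azacytidine (100%).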

[2] = molecular target: Aldehyde dehydrogenase, mitochondrial (Homo sapiens) (UniProt P05091); assay: qHTS for Inhibitors of the Aldehyde Dehydrogenase Family (ALDH2) Primary screen (AID 2061308); further: nearly all actives have a fitted effect of over 55% in size
[3] = molecular target: Retinaldehyde dehydrogenase 3 (Homo sapiens) (UniProt P47895); assay: qHTS for Inhibitors of the Aldehyde Dehydrogenase Family (ALDH1A3) Validation screen (AID 2061312); further: nearly all actives have a fitted effect of over 45% in size; further: potency means the concentration at half of the fitted maximal effect
[4] = molecular target: Retinaldehyde dehydrogenase 3 (Homo sapiens) (UniProt P47895); assay: qHTS for Inhibitors of the Aldehyde Dehydrogenase Family (ALDH1A3) Primary screen (AID 2061315)

SMILES | activation [1] | Potency [2] | Potency [3] | Potency [4]
CCCSc1nc(NC2CC2c2ccc(F)c(F)c2)c2nnn(C3CC(OCCO)C(O)C3O)c2n1 (configuration not stated) | 16.7% | inactive | 31.6 µM (active) | inactive
NC(=O)c1cccc2[nH]c(-c3ccc(C4CCCN4)cc3F)nc12 (configuration not stated) | 0% | inactive | inactive | inactive
Fc1ccc(-c2cncc(CN3CCN(c4cccc5c4OCCO5)CC3)c2)cc1 | -10% | inactive | inactive | inactive
O=C(CC1NCCC[C@H]1O)Cn1cnc2cc(Br)c(Cl)cc2c1=O (some centres not stated) | 5.25% | inactive | inactive | inactive
CCOc1ccc(CCNC(=O)c2cc3sc(Cl)cc3n2C)cc1OCC | -10.5% | inactive | inactive | inactive
C=CCCN1CCC2(CC1)CN(C(=O)c1c(F)cccc1F)c1ccc(Cl)cc12 | 8.11% | inactive | inactive | inactive
CCc1c(CC(N)=O)c2cc(OCCCP(=O)(O)O)ccc2n1Cc1ccccc1 | 2.86% | inactive | inactive | inactive
COc1ccc2c(c1O[C@H]1CCNC1)CCC2 | -0.955% | inactive | inactive | inactive

From PubChem BioAssay (NCATS)
